According to PubChem BioAssay:
Several values for one entry are separate records, joined by “and”; a condition that tells them apart may be missing. Identical values can stand only once. Activity calls are given as the source filed them.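 Rule for the calls, unless noted: active = normalized viability below 100% at a tested concentration; inactive = the rest.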

How the values were obtained:
[1] = stimulators of nuclear beta-catenin in C2C12, primary screen, imaging, WNT3A-conditioned medium, mouse C2C12, NPC library (AID 1117326; in the data active = nuclear beta-catenin stimulation mostly above about 4.2%, no sharp cut-off; inactive = mostly below about 10%); conditions: stronger effect = higher value
[2] = stimulators of insulin release from INS-1E, primary screen, cell-based, 5 mM glucose, NPC library (AID 1117329;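 active = compound raises insulin release from rat beta cells at 5 mM glucose, no numeric limit stated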); conditions: rat INS-1E insulin secretion, at 10 µM, stronger effect = higher value
[3] = growth inhibition of GSK3B-pretreated HCT116 cells – cell-based, CellTiter-Glo, 0.2 to 20 µM (AID 1117336;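 active = compounds lowering colon cancer cell viability after pretreatment blocking the GSK3B kinase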); conditions: HCT116 viability after GSK3B inhibitor, at 20 µM, stronger effect = higher value
[4] = inhibition of endothelial tube formation, primary screen, imaging, VEGF stimulated, CD31 staining, tube area, NPC library (AID 1117340;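 active = compound that reduces growth-factor-driven endothelial tube area in a mixed cell culture, no cutoff stated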); conditions: VEGF-stimulated ADSC/ECFC co-culture, at 10 µM, stronger effect = higher value
[5] = glucagon-like peptide 1 release enhancers, primary assay, NCI-H716 cell line, NPC library (AID 1117341;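 active = compound raises GLP1 secretion from the human gut endocrine cells, with no numeric limit stated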); conditions: NCI-H716 cells, at 10 µM, stronger effect = higher value
[6] = HCT116 colon cancer cell growth inhibition, primary screen, CellTiter-Glo luminescence, NPC library (AID 1117342;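 active = compounds that lower survival of HCT116 colon cancer cells in the luminescence readout, no numeric limit stated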); conditions: at 20 µM (top of the series)
[7] = CellTiter-Glo luminescent readout of SW480 viability loss, NPC library primary (AID 1117343;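 active = compounds that lower viability of the colon cancer cells in the luminescence readout, with no numeric limit stated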); conditions: CellTiter-Glo luminescence; at 20 µM (top of the series)
[8] = decreased DLD-1 cellular survival, CellTiter-Glo luminescent readout, NPC compound collection, primary HTS (AID 1117346;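 active = compounds that lower survival of DLD-1 colon cancer cells in the luminescence readout, no cutoff given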); conditions: DLD-1 viability, CellTiter-Glo luminescence; at 20 µM (top of the series)
[9] = molecular target: 6-phosphogluconate dehydrogenase, decarboxylating (Homo sapiens) (UniProt P52209); experiment: 6PGD enzyme inhibitors, primary screen, biochemical, human, recombinant enzyme, NADPH absorbance (AID 1159550;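 active = at least 20% inhibition of 6-phosphogluconate dehydrogenase activity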); conditions: recombinant 6PGD, NADPH absorbance 341 nm; at 10 µM; stronger effect = higher value
6-phosphogluconate dehydrogenase, decarboxylating (Homo sapiens), sequence (P52209 whole entry, looked up): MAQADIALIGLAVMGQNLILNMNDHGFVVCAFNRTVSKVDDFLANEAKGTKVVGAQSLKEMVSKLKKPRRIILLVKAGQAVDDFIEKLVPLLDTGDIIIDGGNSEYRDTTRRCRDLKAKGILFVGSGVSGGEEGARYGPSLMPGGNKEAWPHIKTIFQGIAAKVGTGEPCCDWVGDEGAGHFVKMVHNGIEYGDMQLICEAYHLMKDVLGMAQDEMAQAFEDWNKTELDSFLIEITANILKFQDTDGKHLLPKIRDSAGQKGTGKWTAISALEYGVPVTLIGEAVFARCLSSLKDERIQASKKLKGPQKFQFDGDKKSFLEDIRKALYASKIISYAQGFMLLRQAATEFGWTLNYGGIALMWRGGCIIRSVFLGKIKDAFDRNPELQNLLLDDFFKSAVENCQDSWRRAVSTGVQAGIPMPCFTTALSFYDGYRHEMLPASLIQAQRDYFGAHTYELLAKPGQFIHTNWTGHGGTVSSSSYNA

[10] = modulation of C. elegans fzo-1 (AID 1259413; call rule not given here;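 note: fzo-1 mutant C. elegans worms in liquid wells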); conditions: C. elegans fzo-1 modulator screen, mean read-out; stronger effect = higher value
[11] = differential killing of epithelial or mesenchymal cells, primary screen, imaging, PC-3E GFP, TEM4-18 mCherry, co-culture (AID 1345086;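 active = compounds killing one labelled cell type while sparing the other, by normalised counts and ratio limits, not self-fluorescent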;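 for all read-outs here: cells exposed to compound for 72 h before imaging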;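 for red/green cell ratio (normalised): normalised mesenchymal count divided by normalised epithelial count so high means epithelial killing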); conditions: imaging cell counts, at 1 µM; for red/green cell ratio (normalised): actives lie on both sides, counts scaled to control wells, 1 = unselective
[12] = survival rescue of mitochondrial mutant cells in low glucose, primary screen, MELAS cybrids, Rieske KO mouse fibroblasts, CellTiter-Glo (AID 1508586;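 active = mean z-score across replicates of 1.96 or higher in either the MELAS or the Rieske mutant cell line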;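 note: z relative to plate mean and SD of compound and empty wells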)
[13] = ovarian cancer cell viability with rucaparib, profiling panel, oncology-focused library, rucaparib conditional (AID 1508598); conditions: patient-derived ovarian cancer cells, CellTiter-Glo viability, 144 h, stronger effect = lower value
[14] = molecular target: NAD(+) hydrolase SARM1 (Homo sapiens) (UniProt Q6SZW1); experiment: SARM1 TIR NADase inhibitors, cell lysate, NAD-Glo luminescence (AID 1508614;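 active = compound whose remaining NAD level is above about 45 nM, limit read from the data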;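 note: higher remaining NAD means stronger inhibition of SARM1 NADase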); conditions: SAM-TIR HEK293T lysate NADase, at 1 µM, stronger effect = higher value
NAD(+) hydrolase SARM1 (Homo sapiens), sequence (Q6SZW1 whole entry, looked up, the tested form may be a part): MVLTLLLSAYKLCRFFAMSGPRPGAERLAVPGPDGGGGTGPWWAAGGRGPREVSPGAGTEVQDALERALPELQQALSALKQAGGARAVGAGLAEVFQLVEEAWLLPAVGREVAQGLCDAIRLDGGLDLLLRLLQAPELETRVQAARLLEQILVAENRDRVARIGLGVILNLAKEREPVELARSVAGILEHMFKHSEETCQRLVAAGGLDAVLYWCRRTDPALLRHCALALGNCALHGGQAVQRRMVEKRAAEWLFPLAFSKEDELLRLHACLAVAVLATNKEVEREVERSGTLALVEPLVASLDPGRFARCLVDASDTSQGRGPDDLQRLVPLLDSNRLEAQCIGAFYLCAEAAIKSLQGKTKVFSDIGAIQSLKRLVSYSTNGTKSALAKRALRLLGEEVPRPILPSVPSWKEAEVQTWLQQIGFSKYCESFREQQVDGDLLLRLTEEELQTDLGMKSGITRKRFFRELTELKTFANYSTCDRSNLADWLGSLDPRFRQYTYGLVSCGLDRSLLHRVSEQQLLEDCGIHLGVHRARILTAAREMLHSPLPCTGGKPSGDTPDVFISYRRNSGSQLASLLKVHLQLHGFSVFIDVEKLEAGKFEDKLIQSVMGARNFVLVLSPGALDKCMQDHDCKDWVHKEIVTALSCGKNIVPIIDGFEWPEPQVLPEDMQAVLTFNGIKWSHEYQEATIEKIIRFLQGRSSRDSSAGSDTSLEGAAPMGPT

[15] = molecular target: Mitogen-activated protein kinase 7 (Homo sapiens) (UniProt Q13164); experiment: ERK5 transactivation activators in reporter cells, primary screen, cell-based, HTS (AID 1508626;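 active = luciferase signal above three times the same-plate solvent-only control wells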;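 note: luciferase driven by Gal4-ERK5 fusion binding five Gal4 sites before minimal TATA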); conditions: HeLa Gal4-ERK5 transactivation, 18 h, at 5 µM, stronger effect = higher value
Mitogen-activated protein kinase 7 (Homo sapiens), sequence (Q13164 whole entry, looked up, the tested form may be a part): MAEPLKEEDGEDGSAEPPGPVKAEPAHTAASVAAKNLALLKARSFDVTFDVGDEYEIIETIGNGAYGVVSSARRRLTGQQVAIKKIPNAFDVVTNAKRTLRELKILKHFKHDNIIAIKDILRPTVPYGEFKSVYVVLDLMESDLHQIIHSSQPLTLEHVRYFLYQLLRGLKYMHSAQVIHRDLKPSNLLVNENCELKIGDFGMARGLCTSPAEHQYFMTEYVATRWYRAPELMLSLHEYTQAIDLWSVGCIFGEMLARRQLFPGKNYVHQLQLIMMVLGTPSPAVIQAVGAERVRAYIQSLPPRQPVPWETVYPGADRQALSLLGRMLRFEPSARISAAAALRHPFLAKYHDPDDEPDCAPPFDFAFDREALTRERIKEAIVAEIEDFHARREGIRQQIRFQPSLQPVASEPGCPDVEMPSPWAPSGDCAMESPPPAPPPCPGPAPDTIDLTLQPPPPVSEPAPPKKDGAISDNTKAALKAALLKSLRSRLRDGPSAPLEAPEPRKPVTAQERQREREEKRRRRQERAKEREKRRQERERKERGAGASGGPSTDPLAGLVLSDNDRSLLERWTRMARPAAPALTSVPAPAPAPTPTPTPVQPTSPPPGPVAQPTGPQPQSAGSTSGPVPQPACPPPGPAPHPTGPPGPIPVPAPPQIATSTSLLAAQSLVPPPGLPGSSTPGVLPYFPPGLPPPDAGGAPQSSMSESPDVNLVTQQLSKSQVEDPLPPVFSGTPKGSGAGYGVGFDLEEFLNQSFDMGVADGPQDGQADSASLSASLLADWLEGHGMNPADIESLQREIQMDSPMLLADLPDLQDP

[16] = ICB984 medulloblastoma cell growth inhibition, synergistic combos for chromothripsis tumors, cisplatin or BGB combos (AID 1671451; call rule not given here;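 note: cells exposed for 96 hours before readout; 0% = vehicle DMSO and 100% = killing by high DMSO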); conditions: ICB984 medulloblastoma cells, drug combinations, stronger effect = higher value
F380Y = experiment: modulators of BK channel variants, profiling panel, selectivity assay, cell-based, U2OS BacMam, thallium flux, beta subunits (AID 1259406;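 active = thallium flux through the channel raised or lowered by more than 3 SD from vehicle-only wells, actives on both sides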;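 note: initial slope of Thallos dye fluorescence rise after thallium is added; log ratio against the mean of 0.3% DMSO vehicle wells on the same plate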); conditions: at 30 µM
F380Y/beta1 = experiment: as above; conditions: at 30 µM
F380Y/beta2Delta = experiment: as above; conditions: at 30 µM
[17] = sensitizers of A549 cells to miR-34 induction, primary screen, imaging, A549 dox-inducible miR-34, nuclei and caspase counts (AID 1347080;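 active = compounds whose cell count with miR-34 switched on is under 0.7 times the count with it off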); conditions: A549 miR-34 inducible, Hoechst nuclei count, 48 h
[18] = measured here: epithelial PC-3E GFP cell survival
[19] = measured here: mesenchymal TEM4-18 mCherry cell survival
[20] = MELAS cybrid survival, CellTiter-Glo 48 h, stronger effect = higher value
[21] = Rieske KO mouse fibroblast survival, CellTiter-Glo 72 h
[22] = stronger effect = lower value, cell number ratio, induced over uninduced
[23] = measured here: relative caspase fold change +Dox/-Dox
[24] = measured here: total cells with miR-34 induction, stronger effect = lower value
[25] = measured here: total cells without miR-34 induction

O=c1[nH]cc(F)c(=O)[nH]1
nuclear beta-catenin stimulation ([1]; at 10 µM): 6.3% (inactive) | nuclear beta-catenin stimulation ([1]; stimulation, at 2 µM): 1.7% | insulin secretion stimulation [2]: -3% (inactive) | viability decrease [3]: 87.4% (active) | tube area decrease [4]: 56.6% (active) | GLP1 secretion stimulation [5]: -0.1% (inactive) | inhibition of viability [6]: 75.1% (active) | viability decrease (inhibition) [7]: 28.6% (inactive) | viability decrease (inhibition) [8]: 26.6% (inactive) | inhibition [9]: -1.95% (inactive) | mean signal [10]: 262 (inactive) | red/green cell ratio (normalised) [11]: 0.94 (inactive) | normalised cell number [11, 18]: 0.82 | normalised cell number [11, 19]: 0.77 | z-score [12, 20]: -0.415 (inactive) and 0.96 (inactive) and 1.17 | z-score [12, 21]: 0.32 and 1.37 and 2.42 | viability ([13]; at 0.000305 µM, OCI-C5x cells, with rucaparib 10 µM, 100% = cells with rucaparib alone): 118% (inactive) | viability ([13]; at 0.000305 µM, OCI-C5x cells, without rucaparib): 111% (inactive) | viability ([13]; at 0.000305 µM, OCI-P5x cells, with rucaparib 20 µM, 100% = cells with rucaparib alone): 113% (inactive) | viability ([13]; at 0.000305 µM, OCI-P5x cells, without rucaparib): 111% (inactive) | viability ([13]; at 0.00122 µM, OCI-C5x cells, with rucaparib 10 µM, 100% = cells with rucaparib alone): 121% (inactive) | viability ([13]; at 0.00122 µM, OCI-C5x cells, without rucaparib): 108% (inactive) | viability ([13]; at 0.00122 µM, OCI-P5x cells, with rucaparib 20 µM, 100% = cells with rucaparib alone): 115% (inactive) | viability ([13]; at 0.00122 µM, OCI-P5x cells, without rucaparib): 115% (inactive) | viability ([13]; at 0.00488 µM, OCI-C5x cells, with rucaparib 10 µM, 100% = cells with rucaparib alone): 115% (inactive) | viability ([13]; at 0.00488 µM, OCI-C5x cells, without rucaparib): 115% (inactive) | viability ([13]; at 0.00488 µM, OCI-P5x cells, with rucaparib 20 µM, 100% = cells with rucaparib alone): 104% (inactive) | viability ([13]; at 0.00488 µM, OCI-P5x cells, without rucaparib): 98.7% (active) | viability ([13]; at 0.0195 µM, OCI-C5x cells, with rucaparib 10 µM, 100% = cells with rucaparib alone): 129% (inactive) | viability ([13]; at 0.0195 µM, OCI-C5x cells, without rucaparib): 101% (inactive) | viability ([13]; at 0.0195 µM, OCI-P5x cells, with rucaparib 20 µM, 100% = cells with rucaparib alone): 111% (inactive) | viability ([13]; at 0.0195 µM, OCI-P5x cells, without rucaparib): 106% (inactive) | viability ([13]; at 0.0781 µM, OCI-C5x cells, with rucaparib 10 µM, 100% = cells with rucaparib alone): 103% (inactive) | viability ([13]; at 0.0781 µM, OCI-C5x cells, without rucaparib): 102% (inactive) | viability ([13]; at 0.0781 µM, OCI-P5x cells, with rucaparib 20 µM, 100% = cells with rucaparib alone): 106% (inactive) | viability ([13]; at 0.0781 µM, OCI-P5x cells, without rucaparib): 102% (inactive) | viability ([13]; at 0.313 µM, OCI-C5x cells, with rucaparib 10 µM, 100% = cells with rucaparib alone): 121% (inactive) | viability ([13]; at 0.313 µM, OCI-C5x cells, without rucaparib): 105% (inactive) | viability ([13]; at 0.313 µM, OCI-P5x cells, with rucaparib 20 µM, 100% = cells with rucaparib alone): 99.1% (active) | viability ([13]; at 0.313 µM, OCI-P5x cells, without rucaparib): 100% (inactive) | viability ([13]; at 1.25 µM, OCI-C5x cells, with rucaparib 10 µM, 100% = cells with rucaparib alone): 145% (inactive) | viability ([13]; at 1.25 µM, OCI-C5x cells, without rucaparib): 123% (inactive) | viability ([13]; at 1.25 µM, OCI-P5x cells, with rucaparib 20 µM, 100% = cells with rucaparib alone): 99.6% (active) | viability ([13]; at 1.25 µM, OCI-P5x cells, without rucaparib): 102% (inactive) | viability ([13]; at 5 µM, OCI-C5x cells, with rucaparib 10 µM, 100% = cells with rucaparib alone): 236% (inactive) | viability ([13]; at 5 µM, OCI-C5x cells, without rucaparib): 146% (inactive) | viability ([13]; at 5 µM, OCI-P5x cells, with rucaparib 20 µM, 100% = cells with rucaparib alone): 82.4% (active) | viability ([13]; at 5 µM, OCI-P5x cells, without rucaparib): 73.4% (active) | remaining NAD [14]: 10 nM (inactive) | luciferase signal [15]: 80 AU (inactive) | inhibition ([16]; BGB IC20 combo, at 0.005 µM): -34.1% | inhibition ([16]; BGB IC40 combo, at 0.005 µM): -27.4% | inhibition ([16]; BGB IC40 combo, at 0.05 µM): 5.15% | inhibition ([16]; at 0.5 µM): 0.32% (inactive) | inhibition ([16]; cisplatin combo, at 0.05 µM): 5.15% | inhibition ([16]; cisplatin combo, at 0.5 µM): 7.66% | inhibition ([16]; cisplatin combo, at 5 µM): -4.18% | inhibition ([16]; measured here: 5 uM single agent, at 5 µM): -20.2% | log fold change Tl+ flux (F380Y): -0.0334 (inactive) | log fold change Tl+ flux (F380Y/beta1): 0.0119 (inactive) | log fold change Tl+ flux (F380Y/beta2Delta): -0.0613 (inactive)

NCc1ccc(S(N)(=O)=O)cc1
nuclear beta-catenin stimulation ([1]; at 10 µM): 0.8% (inactive) | nuclear beta-catenin stimulation ([1]; stimulation, at 2 µM): 0.2% | insulin secretion stimulation [2]: -0.5% (active) | viability decrease [3]: 1.95% (inactive) | tube area decrease [4]: 8.4% (inactive) | GLP1 secretion stimulation [5]: 1.9% (inactive) | inhibition of viability [6]: 7% (inactive) | viability decrease (inhibition) [7]: 14.1% (inactive) | viability decrease (inhibition) [8]: 13.8% (inactive) | inhibition [9]: -1.59% (inactive) | mean signal [10]: 250 (inactive) | red/green cell ratio (normalised) [11]: 1 (inactive) | normalised cell number [11, 18]: 0.74 | normalised cell number [11, 19]: 0.74 | fold change [17, 22]: 0.973 (inactive) and 0.954 (inactive) and 0.851 (inactive) | fold change [17, 23]: 2.25 and 1.29 and 0.783 | cell count [17, 24]: 11100 and 8530 and 11400 | cell count [17, 25]: 11400 and 8940 and 13400 | z-score [12, 20]: 0.171 (inactive) | z-score [12, 21]: -0.0568 | remaining NAD [14]: 10 nM (inactive) | luciferase signal [15]: 92 AU (inactive) | log fold change Tl+ flux (F380Y): 0.0308 (inactive) | log fold change Tl+ flux (F380Y/beta1): 0.0173 (inactive) | log fold change Tl+ flux (F380Y/beta2Delta): -0.0418 (inactive)

COc1cc2nc(N(C)CCCNC(=O)C3CCCO3)nc(N)c2cc1OC (configuration not stated)
nuclear beta-catenin stimulation ([1]; at 10 µM): 1.8% (inactive) | nuclear beta-catenin stimulation ([1]; stimulation, at 2 µM): 1.8% | insulin secretion stimulation [2]: -0.3% (inactive) | viability decrease [3]: -24.4% (inactive) | tube area decrease [4]: -4.5% (inactive) | GLP1 secretion stimulation [5]: 14.6% (inactive) | inhibition of viability [6]: 21.1% (inactive) | viability decrease (inhibition) [7]: 19.4% (inactive) | viability decrease (inhibition) [8]: 0.1% (inactive) | inhibition [9]: 0.608% (inactive) | mean signal [10]: 257 (inactive) | red/green cell ratio (normalised) [11]: 0.93 (inactive) | normalised cell number [11, 18]: 1.18 | normalised cell number [11, 19]: 1.09 | z-score [12, 20]: -0.397 (inactive) and -0.012 (inactive) | z-score [12, 21]: 0.382 and 0.0438 | remaining NAD [14]: 10 nM (inactive) | luciferase signal [15]: 28 AU (inactive) | log fold change Tl+ flux (F380Y): 0.0271 (inactive) | log fold change Tl+ flux (F380Y/beta1): -0.0154 (inactive) | log fold change Tl+ flux (F380Y/beta2Delta): 0.0311 (inactive)

CN(C)CCc1c[nH]c2ccc(C[C@H]3COC(=O)N3)cc12
nuclear beta-catenin stimulation ([1]; at 10 µM): 0.3% (inactive) | nuclear beta-catenin stimulation ([1]; stimulation, at 2 µM): 1.8% | insulin secretion stimulation [2]: 1.2% (inactive) | viability decrease [3]: 14.8% (inactive) | tube area decrease [4]: -1.1% (inactive) | GLP1 secretion stimulation [5]: -0.5% (inactive) | inhibition of viability [6]: 13.1% (inactive) | viability decrease (inhibition) [7]: 26.5% (inactive) | viability decrease (inhibition) [8]: 24.6% (inactive) | inhibition [9]: 8.76% (inactive) | mean signal [10]: 245 (inactive) | red/green cell ratio (normalised) [11]: 0.98 (inactive) | normalised cell number [11, 18]: 1.02 | normalised cell number [11, 19]: 1 | fold change [17, 22]: 0.877 (inactive) | fold change [17, 23]: 1.39 | cell count [17, 24]: 11600 | cell count [17, 25]: 13300 | z-score [12, 20]: 0.816 (inactive) | z-score [12, 21]: -0.25 | remaining NAD [14]: 10 nM (inactive) | luciferase signal [15]: 32 AU (inactive) | log fold change Tl+ flux (F380Y): 0.0506 (inactive) | log fold change Tl+ flux (F380Y/beta1): 0.00826 (inactive) | log fold change Tl+ flux (F380Y/beta2Delta): -0.0158 (inactive)
